# Screening results: PubChem, National Center for Advancing Translational Sciences (NCATS)
# Sampled rows, rich in hits. Any-hit rate of the full collection: about 6.5%.
# HCMV inh = blocks human cytomegalovirus replication. HFF cells, HCMV-luciferase reporter, 72 h; stronger effect = lower value. activity change, negative = inhibition, % at 57.5 µM. hit rate 4.5% among 410,000. AID 1259415; in the data active means activity change below about -60%; inconclusive means no clear call, values can overlap the other calls; inactive means above about -39%
#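 HFF cells seeded 16 h at 37C, treated with compounds, infected with luciferase-reporter HCMV at MOI 1 PFU/cell; luciferase read at 72 h post infection, normalized to buffer-only and Salinomycin controls.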
# VACV mCherry inh = vaccinia inhibition (mCherry reporter); hit rate 0.63% among 310,000; Potency, µM (top dose mostly 36.5 µM), without a hit: at the highest dose activity change, negative = inhibition, actives largely listed as inhibitors; Vaccinia virus mCherry reporter infection, fluorescence; calls by dose curve; tested in A549 cells; further: potency means the concentration at half of the fitted maximal effect; nearly all actives have a fitted effect of over 35% in size
# Vaccinia Venus = inhibitors of vaccinia virus (Venus reporter). Vaccinia virus Venus reporter expression, fluorescence. Potency, µM (top dose mostly 36.5 µM), for the others: at the highest dose activity change, negative = inhibition, actives largely listed as inhibitors. hit rate 0.46% among 330,000. AID 720580; calls by dose curve; tested in A549 cells; further: potency means the concentration at half of the fitted maximal effect; nearly all actives have a fitted effect of over 30% in size
# Lassa entry inh = inhibitors of Lassa virus binding or cell entry. Lassa virus pseudotype entry inhibition, cell reporter. hit rate 1.2% among 300,000. Potency, µM (titrated, usually from 37.9 µM), for the others: at the highest dose activity change, negative = inhibition, actives largely listed as inhibitors; calls by dose curve; tested in HEK293 cells; further: potency means the concentration at half of the fitted maximal effect; nearly all actives have a fitted effect of over 50% in size
# Marburg entry inh = inhibitors of Marburg virus binding or cell entry | hit rate 1.8% among 300,000 | Potency, µM (series often up to 37.8 µM), without a hit: at the highest dose activity change, negative = inhibition, hits mostly inhibitors | Marburg virus pseudotyped entry inhibition, cell reporter; calls by dose curve; tested in HEK293 cells; further: potency means the concentration at half of the fitted maximal effect
# FMDV inh = blocks foot and mouth disease virus | FMDV antiviral cell-based qHTS | Potency, µM (doses to about 57.9 µM), for inactives: top-dose activity change, negative = inhibition, most hits filed as inhibitors | hit rate 1.2% among 410,000 | AID 1159524; calls by dose curve; tested in HEK293T cells; further: read-out not given here; potency means the concentration at half of the fitted maximal effect; nearly all actives have a fitted effect of over 45% in size
# An asterisk follows results filed as active; i = inactive; ? = inconclusive; . = no result shown; [ ] = another dose, or the depositor's remark. On the % scale 0 is the no-effect control and ±100 the full control effect.
SMILES,HCMV inh,VACV mCherry inh,Vaccinia Venus,Lassa entry inh,Marburg entry inh,FMDV inh
C/C(CCc1ccccc1)=N\NC(=O)COc1ccccc1C,26,i,-4%,.,?,-1%
COC(=O)c1ccc(OCC2c3cc(OC)c(OC)cc3CCN2C(=O)c2ccco2)cc1 (configuration not stated),91,.,.,4.1µM*,?,?
CCOc1ccccc1-c1cc(C(=O)N/N=C/c2ccc(O)c(OC)c2)c2ccccc2n1,-33,13µM*,10%,7.1µM*,?,?
COC(=O)c1ccccc1NC(=O)c1sc(N)nc1C,-101*,.,0%,-6%,-4%,-8%
COc1ccccc1/C=C/c1nc2ccccc2c(=O)o1,22,.,.,.,.,51%
CCC[C@H](C)n1[nH]c(=O)cc1N,.,.,.,.,30%,.
CCOc1ccc(OCC)c(NC(=O)C2CCCN(S(=O)(=O)c3cc(Br)cc4c3N(C(=O)CC)CC4)C2)c1 (configuration not stated),-29,-13%,-14%,-11%[46.1 µM],-7%[46.1 µM],?
CCc1ccc(-n2c(SCc3ccccc3Cl)nc3[nH]ncc3c2=O)cc1,-105*,-17%,-20%,-18%[46.1 µM],.,?
COc1cc(CN2CCCC(n3cc(C(=O)N4CCCCC4)nn3)C2)cc(OC)c1OC (configuration not stated),.,1%,-4%,.,.,-9%
COc1ccc(-c2cc(NC=O)c3ncc(-c4cc(OC)c(OC)c(OC)c4)n3c2)cc1,-81*,?,?,.,.,-15%
Nc1ccn(C2OC(COC(=O)C34CC5CC(CC(C5)C3)C4)C(O)C2O)c(=O)n1 (configuration not stated),-97*,0.32µM*,?,4%,-8%,-12%
CC1CCCN(c2cccc3c2S(=O)(=O)N(Cc2cccc(F)c2)[C@@H](C)[C@H](c2ccccc2)O3)C1 (some centres not stated),-15,.,.,.,.,.
O=C(COc1ccc(CO)cc1Cl)Nc1ccc(F)cc1,55,.,.,?,6.5µM*,-41%
COc1cc(C2C(C#N)=C(N)Oc3c2ccc2ccccc32)ccc1OCC(=O)Nc1cccc(C)c1 (configuration not stated),40,-20%,?,10µM*,?,?
C[C@@H]1CN([C@H](C)CO)C(=O)c2cccc(NC(=O)Nc3ccc(F)cc3)c2O[C@H]1CN(C)C(=O)Nc1ccc(C(F)(F)F)cc1,-61*,-28%,?,.,.,?
COc1ccccc1N1CCN(Cc2cc(C)c(C)cc2O)CC1,-20,i,-3%,-7%,?,?
Cc1ccccc1-n1nc(CSc2nc3ccccc3[nH]2)c(-c2ccccc2)c1N,-87*,-11%,-17%,?,?,?
O=C(c1cccc(COc2cccc3ccccc23)c1)N1CCCC1,-5,.,.,8.2µM*,?,14%
Cc1sc2ncn(CCn3cnc4sc(C)c(C)c4c3=O)c(=O)c2c1C,?,.,-15%,-15%,?,20µM*
NC(=S)N/N=C1\CC(n2nnn(-c3cccc(Cl)c3)c2=S)C2COC1O2 (configuration not stated),-24,11µM*,?,-14%,?,-20%
NS(=O)(=O)c1ccc(N/N=C/c2cn(-c3ccccc3)nc2-c2cccs2)c([N+](=O)[O-])c1,-113*,-13%,-18%,?,10µM*,?
O=C1c2ccc(-c3nc4ccccc4o3)cc2C(=O)N1Cc1ccccc1,-105*,-7%,-9%,-1%,12%,4%
CC(NC(=O)C1CCOCC1)c1nnc2n1CCN(Cc1cc3c(cc1Cl)OCO3)CC2 (configuration not stated),.,0%,-21%,.,.,-12%
O=C1/C(=C\c2cccs2)N=C(c2cccs2)N1Nc1ccccc1,-78*,-4%,-15%,-4%,-6%,.
COc1ccc(Nc2nc(N3CCOCC3)nc(N3CCOCC3)n2)cc1,25,.,.,.,.,-22%
SMILES,HCMV inh,VACV mCherry inh,Vaccinia Venus,Lassa entry inh,Marburg entry inh,FMDV inh
O=C(CC(Nc1ccc(F)cc1)C(=O)O)c1ccccc1 (configuration not stated),-102*,-15%,-2%,?,-4%,29%
COc1ccc(S(=O)(=O)N(CC(=O)Nc2ccccc2Br)Cc2ccccc2)cc1,-31,-25%,-10%,?,.,-20%
CCOC(=O)c1ccc(OC(=O)c2cn(-c3ccc(C)cc3)c(=O)c3ccccc23)cc1,-11,-7%,-13%,0%[46.1 µM],.,-27%
Cc1cc(N2CCOCC2)nc(NCc2ccccc2)n1,-38,-27%,?,-26%,?,.
CCOc1ccccc1OCCCC(=O)Nc1sccc1C(N)=O,-61*,-29%,-24%,1%,?,-5%
COc1ccc(OC)c(C(C[N+](=O)[O-])c2c(C)cc3ccccn23)c1 (configuration not stated),48,-20%,-5%,?,?,22µM*
CC(=O)Oc1c(I)cc(I)cc1C(=O)Nc1ccc(Cl)cc1,-99*,10µM*,?,13µM*,?,?
CCN1CCN(C(=O)c2cc(NC(=O)COC)cc3nc(-c4ccncc4)n(C)c23)CC1,.,-10%,1%,.,.,-9%
CC#CCN1c2ccccc2[C@]23CCC(=O)N(Cc4cccc(C(F)(F)F)c4)C2=NC(C(=O)OC)=C(C(=O)OC)[C@H]13,.,.,.,.,19%[14.2 µM],.
O=C(Nc1ccc(C#Cc2ccccc2)cc1)C1CC1,-64*,.,.,4.6µM*,2.3µM*,47%
COc1ccc2c(c1)c1c(c(=O)n(-c3ccc(OC)c(OC)c3)c(=O)n1Cc1ccccc1F)n2C,2,-9%,0%,0%[46.1 µM],.,-11%
COCCNC(=O)C(c1cccs1)N(C(=O)Cn1nnc2ccccc21)c1ccccc1 (configuration not stated),34,-26%,-17%,6%,20%,14%
CC(=O)c1nn(-c2ccc(OC(F)(F)F)cc2)nc1Nc1ccc(Cl)cc1,?,-7%,-9%,-3%[46.1 µM],24%[46.1 µM],6%
CCCCC[C@@H](/C=C/C1C(=O)C=C[C@H]1C/C=C\CCCC(=O)O)OC(C)=O (some centres not stated),112,?,14%,.,.,35µM*
COc1cc(/C=C2/C=Cc3ccccc32)ccc1N(C)C,.,-11%,-8%,.,.,.
Cc1ccc2[nH]c3c(N4CCCCCC4)ncnc3c2c1,.,.,.,.,1%,.
Cc1ccccc1OCC(=O)NCC(=O)OCC(=O)c1ccc(F)cc1,.,20%,-15%,.,.,.
O=C1/C(=C/c2cccs2)N=C(c2cccs2)N1Nc1ccccc1,?,.,-17%,1%,?,-8%
Cc1ccc(NS(=O)(=O)c2ccc(-c3cnc(C4CC4)o3)cc2)cc1,-29,.,.,.,.,14%
CCN(Cc1ccc2c(c1)OCO2)C(=O)CSc1ncnc2sccc12,-3,.,.,.,.,-6%
Cc1csc(SCC(=O)Nc2ccccc2C)n1,-16,-11%,-7%,0%,?,10%
CCCc1cnc2c(c1SCC(=O)Nc1ccc([N+](=O)[O-])cc1)c(=O)n(C)c(=O)n2C,2,-11%,?,?,.,16µM*
COc1ccc(OC)c(NC(=O)Nc2c(O)ccc3ccccc23)c1,17,.,.,.,.,21%
CCCCCn1c(CCCNC(=O)c2cccc(C)c2)nc2ccccc21,-85*,-21%,?,?,-18%[46.1 µM],?
Cn1c(=O)n(C/C=C/c2ccccc2)c(=O)c2c1nc1n2CCN1c1ccccc1,49,-12%,-1%,9%[46.1 µM],.,-7%
